Our source for the growth values is PubChem BioAssay (NCI).

This is part of a sample that, as a whole, favours compounds with a hit. Of some 83,000 tested, about 20% had one in any assay.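 The test compound was applied at a single concentration to cells in 96-well plates for 48 hours, and percent growth was recorded.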 Active and inactive are the calls of the source. The calls were made as follows: active = growth percent below 10; inactive = the rest.

One test concerns PC-3 prostate. Nature of the test: NCI-60 one-dose screen, 48 h (100 = growth as untreated, 0 = no growth, -100 = all killed). Particulars: 10 µM unless noted.
Take `CC1(C)N=C(N)N=C(N)N1c1ccc(CCCCc2ccc(S(=O)(=O)F)cc2)cc1`: the growth is 12.5% (inactive).
For the compound `Cc1ccc(C(=O)C2CN(C)CCC2(O)c2ccc(C)cc2)cc1` (stereo not drawn), the growth was 108% (inactive).
Regarding `O=S(=O)(O)c1ccc(-c2ccc([As](=O)(O)O)cc2)cc1`, the growth is 98% (inactive).
Consider `O=C1NC(=O)C(CN2C(=O)C3(c4ccccc42)[C@H](Cl)C(=O)N3c2ccccc2)C(=O)N1` (stereo partly drawn), for which the growth was 83.6% (inactive).
For the compound `O=[N+]([O-])c1cc([N+](=O)[O-])c(Cl)c(Cl)c1Cl`, the growth was 57.1% (inactive).
Consider `C=CCC1(CC)C(=O)NC(=S)NC1=O`, for which the growth is 96.8% (inactive).
As for `C/C(=N/OC(=O)N(C)C)c1ccc(Cl)cc1Cl`, the growth was 118% (inactive).
Regarding `CCC[CH2][Sn]([CH2]CCC)([CH2]CCC)[O]C(=O)CC`, the growth was -92.7% (active).
For `O=C(NCc1ccc([N+](=O)[O-])cc1)Nc1ccc(S(=O)(=O)F)cc1`, the growth is 74.6% (inactive).
`n1nc(-c2nonc2-c2nn[nH]n2)n[nH]1`: the growth is 102% (inactive).
On to `CNC(=O)Oc1ccccc1-c1ccccc1`, for which the growth is 97.8% (inactive).
The same measure, in the same setting: the result for `CC1(C)N=C(N)N=C(N)N1c1ccc(OCCCCOc2ccc(S(=O)(=O)F)cc2)c(Cl)c1` reads 5.85% (active); that for `CCCCOC(=O)c1ccccc1C(=O)O.CCCCOC(=O)c1ccccc1C(=O)O.[Cu+2]`, 111% (inactive).
Regarding `O=[N+]([O-])c1ccc2cnn(CSP(=S)(c3ccccc3)c3ccccc3)c2c1`, the growth was 58.6% (inactive).
Take `NC(=O)C(Cl)Cl`: the growth is 97.5% (inactive).
`Clc1ccc(SSC(Cl)(Cl)Cl)cc1`: the growth was 88.9% (inactive).
As for `[O]=[Sn]([CH]1CCCCC1)[CH]1CCCCC1`, the growth was -91.2% (active).
Turning to `ClCCN(CCCl)c1nc(Cl)c(C2CC(c3ccccc3)=NN2c2ccccc2)s1` (stereo not drawn), the growth was 75.8% (inactive).
Turning to `CC(=O)C1CCC2C3CC=C4CC(OC(=O)Cc5ccc(N(CCCl)CCCl)cc5)CCC4(C)C3CCC12C` (stereo not drawn), the growth is 86.2% (inactive).
As to `Cc1ccccc1O`, the growth is 96.4% (inactive).
`O=[N+]([O-])c1ccccc1N1CCNCC1`: the growth was 103% (inactive).
Take `CC(=O)Nc1ccc(C=C2C(=O)NC(=O)NC2=O)cc1`: the growth was 93.3% (inactive).

The test system of a further test is SK-MEL-5 melanoma. The test is described as above. As to conditions: 10 µM unless noted.
As for `ClCCN(CCCl)C(c1ccccc1)c1ccc(Cl)cc1` (stereo not drawn), the growth was 54.9% (inactive).
On to `CCCCNCCc1ccccn1`, for which the growth was 111% (inactive).
As to `CC(=O)C1C(=O)N(C)C(=O)N(C)C1=O`, the growth is 99.7% (inactive).
For the compound `C[C@]12CC[C@@H]3C4=C(CC[C@H]3[C@@H]1CC[C@@H]2O)CC(=O)CC4`, the growth is 59% (inactive).
For the compound `Oc1ccccc1OB(Oc1ccccc1O)N(CCCl)CCCl`, the growth is 89.9% (inactive).
On to `NC(Cc1ccc2c(c1)OCO2)c1ccc2c(c1)OCO2` (stereo not drawn), for which the growth is 103% (inactive).
As to `COc1ccc(-c2ccc(OC)c(OC)c2OC)cc1`, the growth was 15.3% (inactive).
Take `CC1(C)N=C(N)N=C(N)N1c1ccc(CCCCc2ccc(S(=O)(=O)F)cc2)c(Cl)c1`: the growth is 16.6% (inactive).
Still for that read-out and setting: in the case of `COc1ccc(C2=NN(c3ccccc3)C(c3sc(N(CCCl)CCCl)nc3Cl)C2)cc1` (stereo not drawn) it was 83.7% (inactive).
Take `N#CC1c2ccccc2C=CN1C(=O)c1ccc(N(CCCl)CCCl)cc1` (stereo not drawn): the growth is 84% (inactive).
In the case of `CSc1ccccc1NP1(=O)OCC(C)([N+](=O)[O-])CO1` (stereo not drawn), the growth was 98.2% (inactive).
As for `Cc1ccc(N)cc1[As]=[As]c1cc(N)ccc1C` (stereo not drawn), the growth was -87.2% (active).
On to `C/C(=N/OC(=O)N(C)C)c1cc(Cl)ccc1Cl`, for which the growth was 100% (inactive).
On to `CCC(C)[C@H]1O[C@]2(C=C[C@@H]1C)C[C@@H]1C[C@@H](C/C=C(\C)[C@@H](OC3C[C@H](OC)C(O[C@H]4C[C@H](OC)[C@@H](O)[C@H](C)O4)[C@H](C)O3)[C@@H](C)/C=C/C=C3\CO[C@@H]4[C@H](O)C(C)=C[C@@H](C(=O)O1)[C@]34O)O2` (stereo partly drawn), for which the growth is -79.2% (active).
The same measure, in the same setting: the result for `CC1(C)N=C(N)N=C(N)N1c1ccc(CCCCc2ccc(S(=O)(=O)F)cc2)cc1` reads 19.3% (inactive).
In the case of `Cc1ccc(C(=O)C2CN(C)CCC2(O)c2ccc(C)cc2)cc1` (stereo not drawn), the growth is 114% (inactive).
For `O=C1NC(=O)C(CN2C(=O)C3(c4ccccc42)[C@H](Cl)C(=O)N3c2ccccc2)C(=O)N1` (stereo partly drawn), the growth was 78.6% (inactive).
With `C=CCC1(CC)C(=O)NC(=S)NC1=O`, the growth is 95.7% (inactive).
With `C/C(=N/OC(=O)N(C)C)c1ccc(Cl)cc1Cl`, the growth was 103% (inactive).
Turning to `n1nc(-c2nonc2-c2nn[nH]n2)n[nH]1`, the growth was 104% (inactive).
As to `CNC(=O)Oc1ccccc1-c1ccccc1`, the growth is 107% (inactive).
